Measured values taken from PubChem BioAssay (EPA / NIEHS).
Several values for one entry are separate records, joined by “and”; a condition that tells them apart may be missing. Equal values may be shown once. Inconclusive results are not listed. Activity calls are given as the source filed them. Rule for the calls: active = hit-call score of the fitted dose curve at least 0.9, where 1 is the maximum; inconclusive = response in the unintended direction; inactive = score below 0.9.

Each molecule was assayed against Bile acid receptor (Homo sapiens) (UniProt Q96RI1) (assay: OT_FXR_FXRSRC1_0480: Odyssey Thera (OT) 8-hour HEK293T Protein-Complementation Assay for Farnesoid X receptor/SRC-1 Co-activator (AID 2283383)).
Sequence of Bile acid receptor (Homo sapiens) (Q96RI1 whole entry, looked up): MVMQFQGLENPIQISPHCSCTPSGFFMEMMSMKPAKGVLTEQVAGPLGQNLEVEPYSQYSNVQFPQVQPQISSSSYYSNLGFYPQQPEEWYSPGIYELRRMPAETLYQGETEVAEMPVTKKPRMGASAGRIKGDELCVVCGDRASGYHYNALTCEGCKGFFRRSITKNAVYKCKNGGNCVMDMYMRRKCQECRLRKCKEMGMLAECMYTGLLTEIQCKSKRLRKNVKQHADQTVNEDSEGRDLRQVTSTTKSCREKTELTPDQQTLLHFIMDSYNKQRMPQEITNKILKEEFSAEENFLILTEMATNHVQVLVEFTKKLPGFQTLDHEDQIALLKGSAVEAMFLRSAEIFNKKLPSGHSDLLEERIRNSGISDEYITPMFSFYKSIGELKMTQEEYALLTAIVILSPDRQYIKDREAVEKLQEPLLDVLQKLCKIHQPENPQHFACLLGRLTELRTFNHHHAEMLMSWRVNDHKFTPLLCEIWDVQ
Procedure, shortened: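 PCA, HEK293T, 8 h compound exposure; FXR–SRC-1 binding reconstitutes split reporter; fluorescence intensity; positive-direction fit vs DMSO.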

Row | Compound | outcome | AC50
1 | COc1ccc(O)c(C(C)(C)C)c1 | inactive | 
2 | C1CC2OC2CC1C1CO1 (stereo unspecified) | inactive | 
3 | CO/C=C(/C(=O)OC)c1ccccc1COc1cccc(C(F)(F)F)n1 |  | 9.85 µM (active)
4 | Cc1cccc(C)c1N | inactive | 
5 | CCSC(=O)N(CC)C1CCCCC1 | inactive | 
6 | C[C@]12CCC(=O)C=C1CC[C@@H]1[C@@H]2CC[C@]2(C)C(=O)CC[C@@H]12 |  | 26.8 µM (active) and 19.3 µM (active) and 27.1 µM (active)
7 | N#Cc1ccc(N(CC(N)=O)CC(F)(F)F)cc1C(F)(F)F | inactive | 
8 | c1cc2ccc3cccc4ccc(c1)c2c34 | inactive | 
9 | CN(C)c1nc(=O)n(C2CCCCC2)c(=O)n1C | inactive | 
10 | Clc1ccc(C(Cl)(Cl)Cl)cc1 | inactive | 
11 | OCC(O)CO | inactive | 
